PubChem BioAssay AID1159580 (chemical genetic matrix, 2015)
Where “and” joins values, the source holds several entries; their conditions need not be identical. Equal entries are not always repeated. Hit rate of the full screen: of about 5,500 compounds, about 2,000 (36%) were called active. About 18% were inconclusive and are not listed. Rule as the data show it: active = normalized growth mostly below about 0.91 (no sharp cut-off); inconclusive = no clear call, values can overlap the other calls; inactive = mostly above about 0.92. The list shows a part of the results.

Experiment: chemical genetic growth profiling, strain panel (AID 1159580);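 also: tested at 20 µM; growth read once vehicle control cultures reached saturation at 30 °C; 1 = growth at the plate median or of vehicle wells; lower values mean less growth of the strain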
Conditions: S. cerevisiae deletion strains, growth OD

Measured: normalized growth

CCC(/C=C/[C@@H](C)[C@H]1CCC2C3CC=C4C[C@@H](O)CC[C@]4(C)C3CC[C@@]21C)C(C)C (some centres undefined)
inactive: locus YAL013W, strain DEP1, active compounds read low 0.999 | locus YAL021C, strain ccr4, active compounds read low 1.02 | locus YAL026C, strain drs2, active compounds read low 0.935 | locus YAL030W, strain snc1, active compounds read low 0.99 | locus YBL061C, strain skt5, active compounds read low 0.997 | locus YBR009C, strain hhf1, active compounds read low 0.972 | locus YBR021W, strain FUR4, active compounds read low 1.04 | locus YBR023C, strain chs3, active compounds read low 0.988 | locus YBR171W, strain sec66, active compounds read low 0.985 | locus YBR229C, strain ROT2, active compounds read low 0.993 | locus YBR231C, strain swc5, active compounds read low 0.988 | locus YBR279W, strain paf1, active compounds read low 0.994 | locus YCL011C, strain gbp2, active compounds read low 0.968 | locus YCL016C, strain dcc1, active compounds read low 1 | locus YCL029C, strain bik1, active compounds read low 1 | locus YCL061C, strain MRC1, active compounds read low 1.01 | locus YCL069W, strain vba3, active compounds read low 0.99 | locus YCR088W, strain abp1, active compounds read low 0.994 | locus YDL005C, strain med2, active compounds read low 0.983 | locus YDL035C, strain GPR1, active compounds read low 1.02 | locus YDL040C, strain nat1, active compounds read low 0.987 | locus YDL074C, strain BRE1, active compounds read low 0.992 | locus YDL101C, strain DUN1, active compounds read low 1.01 | locus YDL185W, strain tfp1, active compounds read low 0.986 | locus YDL192W, strain arf1, active compounds read low 0.986 | locus YDR001C, strain nth1, active compounds read low 0.991 | locus YDR069C, strain doa4, active compounds read low 1.01 | locus YDR101C, strain arx1, active compounds read low 0.987 | locus YDR137W, strain rgp1, active compounds read low 0.931 | locus YDR150W, strain NUM1, active compounds read low 1.02 | locus YDR159W, strain sac3, active compounds read low 0.959 | locus YDR162C, strain NBP2, active compounds read low 1.02 | locus YDR195W, strain ref2 0.963 | locus YDR297W, strain sur2, active compounds read low 0.991 | locus YDR318W, strain mcm21, active compounds read low 0.987 | locus YDR334W, strain swr1, active compounds read low 0.988 | locus YDR335W, strain msn5, active compounds read low 0.982 | locus YDR388W, active compounds read low 0.989 | locus YDR392W, strain spt3, active compounds read low 0.894 | locus YDR502C, strain sam2, active compounds read low 0.992 | locus YEL003W, strain gim4, active compounds read low 0.982 | locus YEL037C, strain rad23, active compounds read low 0.976 | locus YEL061C, strain CIN8 (second series), active compounds read low 0.979 | locus YEL061C, strain CIN8, active compounds read low 0.999 | locus YER015W, strain faa2, active compounds read low 1 | locus YER016W, strain bim1, active compounds read low 0.979 | locus YER110C, active compounds read low 0.995 | locus YER111C, strain swi4, active compounds read low 0.99 | locus YER155C, strain BEM2 (second series), active compounds read low 0.993 | locus YER155C, strain BEM2, active compounds read low 0.986 | locus YER167W, strain BCK2, active compounds read low 0.997 | locus YFR010W, strain ubp6, active compounds read low 0.997 | locus YGL078C, strain dbp3, active compounds read low 0.991 | locus YGL086W, strain mad1, active compounds read low 1.02 | locus YGL167C, strain pmr1, active compounds read low 0.975 | locus YGL173C, strain kem1, active compounds read low 0.983 | locus YGL227W, strain vid30, active compounds read low 0.985 | locus YGL240W, strain doc1, active compounds read low 0.998 | locus YGL248W, strain PDE1, active compounds read low 1 | locus YGL253W, strain hxk2, active compounds read low 0.962 | locus YGR135W, strain pre9, active compounds read low 0.989 | locus YGR252W, strain gcn5, active compounds read low 0.971 | locus YHR013C, strain ard1, active compounds read low 0.957 | locus YHR027C, strain rpn1, active compounds read low 0.996 | locus YHR030C, strain SLT2, active compounds read low 1 and 0.954 | locus YHR079C, strain IRE1 (second series), active compounds read low 0.991 | locus YHR079C, strain IRE1, active compounds read low 0.964 | locus YHR094C, strain hxt1, active compounds read low 0.995 | locus YHR129C, strain ARP1, active compounds read low 0.999 | locus YHR142W, strain chs7, active compounds read low 1.02 | locus YHR200W, strain rpn10, active compounds read low 0.981 | locus YIL066C, strain RNR3, active compounds read low 1 | locus YIL073C, strain SPO22, active compounds read low 1 | locus YIL125W, strain kgd1, active compounds read low 1.02 | locus YIR030C, strain dcg1, active compounds read low 1 | locus YJL092W, strain hpr5, active compounds read low 0.998 | locus YJL095W, strain BCK1 (second series), active compounds read low 0.997 | locus YJL095W, strain BCK1, active compounds read low 1.01 and 0.976 | locus YJL115W, strain asf1, active compounds read low 0.993 | locus YJL129C, strain trk1, active compounds read low 1.01 | locus YJL134W, strain LCB3, active compounds read low 0.997 | locus YJL154C, strain vps35, active compounds read low 0.981 | locus YJL164C, strain tpk1, active compounds read low 1 | locus YJL166W, strain qcr8, active compounds read low 0.981 | locus YJL168C, strain set2, active compounds read low 0.997 | locus YJL187C, strain SWE1 (second series), active compounds read low 1 | locus YJL187C, strain SWE1, active compounds read low 0.993 | locus YJR043C, strain POL32, active compounds read low 1.04 | locus YJR066W, strain TOR1, active compounds read low 0.929 | locus YKL009W, strain mrt4, active compounds read low 1.02 | locus YKL068W, active compounds read low 0.994 | locus YKL085W, strain MDH1 (second series), active compounds read low 0.993 | locus YKL085W, strain MDH1, active compounds read low 0.993 | locus YKL160W, strain elf1, active compounds read low 1.04 | locus YKR001C, strain vps1, active compounds read low 1.02 | locus YKR026C, strain gcn3, active compounds read low 0.984 | locus YKR091W, strain srl3, active compounds read low 0.99 | locus YLL001W, strain dnm1, active compounds read low 1 | locus YLL026W, active compounds read low 1.01 | locus YLL041C, strain sdh2, active compounds read low 1 | locus YLR027C, strain aat2, active compounds read low 0.984 | locus YLR039C, strain RIC1, active compounds read low 0.964 | locus YLR058C, strain SHM2, active compounds read low 0.998 | locus YLR102C, strain apc9, active compounds read low 0.992 | locus YLR113W, strain HOG1, active compounds read low 0.951 | locus YLR221C, strain rsa3, active compounds read low 1 | locus YLR258W, strain gsy2, active compounds read low 0.991 | locus YLR262C, strain YPT6 (second series), active compounds read low 0.917 | locus YLR262C, strain YPT6, active compounds read low 1.01 | locus YLR268W, strain sec22, active compounds read low 0.987 | locus YLR320W, strain mms22, active compounds read low 0.998 | locus YLR330W, strain CHS5, active compounds read low 1 | locus YLR342W, strain FKS1 (second series), active compounds read low 1.05 | locus YLR342W, strain FKS1, active compounds read low 0.986 | locus YLR357W, strain rsc2, active compounds read low 1.03 | locus YLR370C, strain arc18, active compounds read low 0.988 | locus YLR371W, strain rom2, active compounds read low 0.999 | locus YLR384C, strain iki3, active compounds read low 0.982 | locus YLR418C, strain cdc73, active compounds read low 1.03 | locus YML016C, strain PPZ1, active compounds read low 0.991 | locus YML032C, strain rad52, active compounds read low 0.994 | locus YML120C, strain ndi1, active compounds read low 0.99 | locus YML124C, strain tub3, active compounds read low 0.992 | locus YMR058W, strain fet3, active compounds read low 0.984 | locus YMR078C, strain ctf18, active compounds read low 0.987 | locus YMR125W, strain sto1, active compounds read low 0.975 | locus YMR129W, active compounds read low 1 | locus YMR205C, strain PFK2, active compounds read low 0.981 | locus YMR223W, strain ubp8, active compounds read low 0.974 | locus YMR231W, strain pep5, active compounds read low 0.99 | locus YMR263W, strain SAP30, active compounds read low 1.02 | locus YMR307W, strain GAS1, active compounds read low 1.11 | locus YNL067W, strain RPL9B, active compounds read low 1.02 | locus YNL071W, strain lat1, active compounds read low 0.986 | locus YNL128W, strain TEP1, active compounds read low 1 | locus YNL183C, strain NPR1, active compounds read low 0.904 | locus YNL209W, strain ssb2, active compounds read low 0.993 | locus YNL233W, strain BNI4, active compounds read low 1.02 | locus YNL248C, strain rpa49, active compounds read low 0.987 | locus YNL250W, strain rad50, active compounds read low 0.991 | locus YNL271C, strain bni1, active compounds read low 0.99 | locus YNL298W, strain CLA4, active compounds read low 1 | locus YNL307C, strain MCK1, active compounds read low 1.01 | locus YNL322C, strain KRE1 (second series), active compounds read low 0.989 | locus YNL322C, strain KRE1, active compounds read low 0.995 | locus YNR049C, strain mso1, active compounds read low 0.979 | locus YNR052C, strain pop2, active compounds read low 0.983 | locus YOL012C, strain htz1 1.17 | locus YOL147C, strain pex11, active compounds read low 0.992 | locus YOR001W, strain rrp6, active compounds read low 1.01 | locus YOR061W, strain CKA2, active compounds read low 1 | locus YOR069W, strain VPS5, active compounds read low 0.992 | locus YOR070C, strain gyp1, active compounds read low 0.976 | locus YOR080W, strain dia2, active compounds read low 0.989 | locus YOR083W, strain WHI5, active compounds read low 1.05 | locus YOR106W, strain vam3, active compounds read low 0.999 | locus YOR136W, strain idh2, active compounds read low 0.995 | locus YOR144C, strain elg1, active compounds read low 0.987 | locus YOR184W, strain ser1, active compounds read low 1 | locus YOR231W, strain MKK1, active compounds read low 0.984 | locus YOR265W, strain rbl2, active compounds read low 0.989 | locus YOR270C, strain vph1, active compounds read low 0.909 | locus YOR290C, strain snf2, active compounds read low 0.921 | locus YOR316C, strain cot1, active compounds read low 0.989 | locus YPL051W, strain arl3, active compounds read low 1.01 | locus YPL078C, strain atp4, active compounds read low 1.01 | locus YPL106C, strain sse1, active compounds read low 0.996 | locus YPL240C, strain hsp82, active compounds read low 1.02 | locus YPL256C, strain CLN2, active compounds read low 0.962 | locus YPR119W, strain clb2, active compounds read low 0.99 | locus YPR141C, strain kar3, active compounds read low 0.994 | locus YPR163C, strain tif3, active compounds read low 0.997 | locus YPR167C, strain met16, active compounds read low 0.992 | strain wtn01, active compounds read low 0.996
